Results as given in the supplement of paper PMC13380429.

Experiments:
[1] = system: Vero E6 infected with SARS-CoV-2; assay: morphology score (similarity to uninfected cells); higher = more like uninfected cells; conditions: 24 h
[2] = system: Vero E6 infected with SARS-CoV-2; assay: SARS-CoV-2 infection rate relative to infected DMSO; higher = more infection, active = 60 or less; conditions: 24 h

SMILES | morphology score [1] | SARS-CoV-2 infection rate [2]
CN1CCN(C(c2ccccc2)c2ccc(Cl)cc2)CC1 (centres undefined) [chlorcyclizine] (10 µM) | 0.134 | 102% (inactive)
COC(=O)Nc1nc2cc(C(=O)c3cccs3)ccc2[nH]1 [nocodazole] (0.833333 µM) | 0.025 | 104% (inactive)
O=[N+]([O-])c1cc2nc(O)c(O)nc2cc1[N+](=O)[O-] (10 µM) | 0.165 | 100% (inactive)
O=C(NCCN1CCC2(CC1)C(=O)NCN2c1cccc(F)c1)c1ccc(F)c(F)c1 (10 µM) | 0.259 | 75.5% (inactive)
Cc1cc(CN)cc(C)c1NC(=O)c1ccc(-c2cc(Cl)ccc2Cl)o1 (10 µM) | 0.717 | 7.5% (active)
O=C1CCCCCCCCCCCCCCO1 [oxacyclohexadecan-2-one] (10 µM) | -0.0503 | 106% (inactive)
Cc1cc(Nc2ccc(NC(=O)c3ccc(Nc4ccnc5ccccc45)cc3)cc2)nc(N)n1 (0.833333 µM) | -0.0128 | 104% (inactive)
CC(C)[C@H](NS(=O)(=O)c1ccc(-c2ccc(Br)cc2)cc1)C(=O)O (10 µM) | -0.0577 | 107% (inactive)
C[C@H](CS)C(=O)N1CCC[C@H]1C(=O)O [captopril] (10 µM) | 0.0071 | 104% (inactive)
CCOC(=O)C1=C(COCCN)NC(C)=C(C(=O)OC)C1c1ccccc1Cl (centres undefined) [amlodipine] (10 µM) | 0.697 | 47% (active)
CCOC(=S)SSC(=S)OCC [dixanthogen] (10 µM) | -0.0377 | 106% (inactive)
COc1cc(C)c(/C=C/C(C)=C/C=C/C(C)=C/C(=O)O)c(C)c1C [acitretin] (10 µM) | -0.0971 | 116% (inactive)
